Reference: PubChem BioAssay (Tox21)
Activity calls are given as the source filed them. Unless noted, the call rests on the fitted dose curve; in most records, active means well fitted curve in the direction sought with a large enough effect in the repeat runs; inconclusive means weak or mixed curves; inactive means no such curve, though single readings can be large; an effect the other way counts as inactive or inconclusive.

Assays:
[1] = qHTS assay for small molecule agonists of the p53 signaling pathway - cell viability (AID 651633; calls by dose curve; further: nearly all actives have a fitted effect of over 30% in size; further: potency means the concentration at half of the fitted maximal effect)
How it was run: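 p53RE-bla cells were treated with compound for 16 hours at 37 C. Cytotoxicity was then measured as CellTiter-Glo luminescence after 30 min at room temperature.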

[2] = qHTS assay to test for compound auto fluorescence at 460 nm (blue) in HEK293 cells (AID 720678)
How it was run: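 Auto fluorescence in the blue band was quantified as triamterene equivalency. HEK293 cells were seeded at 2,000/well, dosed after a 4-5 hr attachment, and kept overnight at 37C before the 405/460 nm reading.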

[3] = qHTS assay to test for compound auto fluorescence at 460 nm (blue) in HEK293 cell free culture (AID 720681)
How it was run: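 Compounds were added to cell-free DMEM with 10% FBS and fluorescence read directly. The blue channel used 405 nm excitation and 460 nm emission, with triamterene as the reference fluorophore.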

[4] = qHTS assay to test for compound auto fluorescence at 535 nm (green) in HEK293 cell free culture (AID 720682)
How it was run: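 Cell-free medium (DMEM, 10% FBS) receives compound or DMSO by pintool. Plate read directly at Ex 485/Em 535 nm. Signal converted to fluorescein equivalency.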

[5] = qHTS assay to test for compound auto fluorescence at 460 nm (blue) in HepG2 cells (AID 720687)
How it was run: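 HepG2 cells in MEM with 10% FBS, attached overnight at 37 C, were exposed to compound or DMSO for 1 hr at 37 C, 5% CO2. Blue fluorescence was read at 405/460 nm, with triamterene as reference fluorophore.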

[6] = qHTS assay to identify small molecule antagonists of the androgen receptor (AR) signaling pathway - cell viability counter screen (AID 743033; further: nearly all actives have a fitted effect of over 45% in size; further: potency means the concentration at half of the fitted maximal effect)
[7] = biological target: Aryl hydrocarbon receptor (Homo sapiens) (UniProt P35869); assay: qHTS assay to identify small molecule that activate the aryl hydrocarbon receptor (AhR) signaling pathway (AID 743085); further: nearly all actives have a fitted effect of over 15% in size; further: potency means the concentration at half of the fitted maximal effect;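 on activation: HG2L7.5c1 human HepG2 liver cells with stably integrated DRE-driven firefly reporter; series mostly up to about 70 µM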
Sequence of Aryl hydrocarbon receptor (Homo sapiens) (P35869 whole entry, looked up): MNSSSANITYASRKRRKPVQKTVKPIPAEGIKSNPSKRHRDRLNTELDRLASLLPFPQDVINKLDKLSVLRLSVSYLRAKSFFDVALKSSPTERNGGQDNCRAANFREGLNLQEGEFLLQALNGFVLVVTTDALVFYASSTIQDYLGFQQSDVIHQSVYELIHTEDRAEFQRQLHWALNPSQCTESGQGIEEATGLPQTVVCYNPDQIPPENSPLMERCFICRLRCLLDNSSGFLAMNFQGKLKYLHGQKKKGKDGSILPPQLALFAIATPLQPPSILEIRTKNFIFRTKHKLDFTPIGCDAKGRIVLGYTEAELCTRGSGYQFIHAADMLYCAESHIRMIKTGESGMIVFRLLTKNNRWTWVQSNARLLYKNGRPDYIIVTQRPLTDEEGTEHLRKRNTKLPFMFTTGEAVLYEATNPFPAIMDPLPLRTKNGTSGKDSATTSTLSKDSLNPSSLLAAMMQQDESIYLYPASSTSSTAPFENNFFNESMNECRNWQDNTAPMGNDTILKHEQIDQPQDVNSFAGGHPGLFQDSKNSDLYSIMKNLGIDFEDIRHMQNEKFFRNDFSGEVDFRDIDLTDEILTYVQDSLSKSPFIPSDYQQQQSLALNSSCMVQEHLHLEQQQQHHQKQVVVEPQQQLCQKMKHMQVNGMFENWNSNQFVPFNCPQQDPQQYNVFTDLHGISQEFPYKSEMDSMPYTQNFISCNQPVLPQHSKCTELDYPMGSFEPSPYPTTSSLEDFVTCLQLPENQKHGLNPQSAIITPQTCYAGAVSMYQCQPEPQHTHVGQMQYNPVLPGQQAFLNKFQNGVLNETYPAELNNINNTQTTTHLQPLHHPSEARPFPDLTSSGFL
How it was run: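 Luminescence read-out: ONE-Glo reagent, 30 min at room temperature, in HG2L7.5c1 HepG2 reporter cells treated 24 h at 37C. Viability was measured beforehand by CellTiter-Fluor fluorescence after 30 min at 37C.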

[8] = biological target: Nuclear receptor subfamily 1 group I member 2 (Homo sapiens) (UniProt O75469); assay: CYP3A4 induction through human pregnane X receptor (PXR) by small molecules, qHTS assay (AID 1346984); further: nearly all actives have a fitted effect of over 40% in size; further: potency means the concentration at half of the fitted maximal effect
How it was run: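 Luminescence readout: luciferase signal after One-Glo (30 min, room temperature), following 3 h at 37C with 3uM final Luciferin-IPA P450 substrate. Cells were DPX-2 (HepG2, PXR/CYP3A4-luc co-transfected) dosed for 24 h.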

[9] = biological target: Nuclear receptor subfamily 1 group I member 2 (Homo sapiens) (UniProt O75469); assay: Human pregnane X receptor (PXR) activation by small molecules, qHTS assay (AID 1346985); further: nearly all actives have a fitted effect of over 40% in size; further: potency means the concentration at half of the fitted maximal effect
How it was run: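 DPX-2 cells (HepG2 co-transfected with a PXR response element and a CYP3A4-promoter luciferase construct) were seeded at 2,000 per well, rested 5 hr at 37C, then exposed to DMSO-dissolved compounds for 24 hr. Activation was read as luciferase luminescence.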

[10] = qHTS assay for small molecule agonists of the p53 signaling pathway (AID 651631; calls by dose curve; further: nearly all actives have a fitted effect of over 15% in size)
How it was run: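 p53RE-bla HCT-116 cells; compounds 16 h, 37 °C; LiveBLAzer B/G FRET substrate 2 h RT; fluorescence intensity read-out, qHTS format.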

[11] = qHTS assay to test for compound auto fluorescence at 590 nm (red) in HepG2 cells (AID 720674)
How it was run: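 Fluorescence at 590 nm emission following 540 nm excitation was recorded from HepG2 wells one hour after compound transfer, with DMSO-only wells as vehicle and Rose Bengal sodium equivalency as the scale.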

[12] = biological target: Glucocorticoid receptor (Homo sapiens) (UniProt P04150); assay: qHTS assay to identify small molecule antagonists of the glucocorticoid receptor (GR) signaling pathway (AID 720692; active means well fitted inhibition curve with a large enough effect in the signal ratio in the repeat runs, not every such curve was filed as active; inconclusive means weak or mixed curves, or effect the other way; inactive means no such curve, though single readings can be large or run the other way; the % refers to the signal ratio; further: potency means the concentration at half of the fitted maximal effect)
Sequence of Glucocorticoid receptor (Homo sapiens) (P04150 whole entry, looked up): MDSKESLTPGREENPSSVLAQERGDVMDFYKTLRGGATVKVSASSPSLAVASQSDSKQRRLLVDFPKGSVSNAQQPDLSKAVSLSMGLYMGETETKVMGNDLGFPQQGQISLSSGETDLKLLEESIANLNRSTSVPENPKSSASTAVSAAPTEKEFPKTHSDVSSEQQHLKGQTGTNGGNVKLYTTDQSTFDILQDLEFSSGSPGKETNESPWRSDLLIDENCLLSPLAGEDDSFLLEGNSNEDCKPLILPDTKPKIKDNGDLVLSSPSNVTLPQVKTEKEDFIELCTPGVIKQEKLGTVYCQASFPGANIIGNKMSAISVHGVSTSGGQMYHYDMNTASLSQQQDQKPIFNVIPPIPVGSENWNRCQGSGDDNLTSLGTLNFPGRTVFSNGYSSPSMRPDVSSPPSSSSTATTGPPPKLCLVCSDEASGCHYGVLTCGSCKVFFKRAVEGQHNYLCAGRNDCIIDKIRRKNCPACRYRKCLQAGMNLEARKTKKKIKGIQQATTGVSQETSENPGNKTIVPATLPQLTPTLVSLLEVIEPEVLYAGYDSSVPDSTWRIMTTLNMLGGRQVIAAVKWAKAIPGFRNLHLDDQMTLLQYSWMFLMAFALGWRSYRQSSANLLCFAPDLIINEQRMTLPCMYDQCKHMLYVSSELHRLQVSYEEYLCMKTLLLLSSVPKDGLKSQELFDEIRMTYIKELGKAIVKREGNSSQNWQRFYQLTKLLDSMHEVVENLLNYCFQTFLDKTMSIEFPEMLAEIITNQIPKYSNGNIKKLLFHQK
How it was run: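 HeLa GR-bla cells; cmpd + dex 5 nM final, 18 h 37 C; LiveBLAzer B/G FRET substrate 2 h RT; fluorescence intensity read. Antagonist mode, qHTS.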

[13] = qHTS assay for identifying genotoxic compounds that show differential cytotoxicity against isogenic chicken DT40 cell lines with known DNA damage response pathways - wild type cell line (AID 743012); further: nearly all actives have a fitted effect of over 60% in size; further: potency means the concentration at half of the fitted maximal effect
How it was run: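 Wild type DT40, 300 cells/well, ~0.5 h settle at 37 C/5% CO2; compounds in DMSO added by pintool; 40 h at 37 C/5% CO2; CellTiter-Glo, 30 min RT; luminescence.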

[14] = qHTS assay for identifying genotoxic compounds that show differential cytotoxicity against isogenic chicken DT40 cell lines with known DNA damage response pathways - Rev3 mutant cell line (AID 743014); further: nearly all actives have a fitted effect of over 55% in size; further: potency means the concentration at half of the fitted maximal effect
[15] = qHTS assay for identifying genotoxic compounds that show differential cytotoxicity against isogenic chicken DT40 cell lines with known DNA damage response pathways - Rad54/Ku70 mutant cell line (AID 743015); further: nearly all actives have a fitted effect of over 60% in size; further: potency means the concentration at half of the fitted maximal effect
[16] = biological target: Estrogen receptor (Homo sapiens) (UniProt P03372); assay: qHTS assay to identify small molecule agonists of the estrogen receptor alpha (ER-alpha) signaling pathway (AID 743075; calls by dose curve;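 further: HEK293 GripTite cells with ER-alpha and UAS-driven beta-lactamase reporter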; further: potency means the concentration at half of the fitted maximal effect)
Sequence of Estrogen receptor (Homo sapiens) (P03372 whole entry, looked up): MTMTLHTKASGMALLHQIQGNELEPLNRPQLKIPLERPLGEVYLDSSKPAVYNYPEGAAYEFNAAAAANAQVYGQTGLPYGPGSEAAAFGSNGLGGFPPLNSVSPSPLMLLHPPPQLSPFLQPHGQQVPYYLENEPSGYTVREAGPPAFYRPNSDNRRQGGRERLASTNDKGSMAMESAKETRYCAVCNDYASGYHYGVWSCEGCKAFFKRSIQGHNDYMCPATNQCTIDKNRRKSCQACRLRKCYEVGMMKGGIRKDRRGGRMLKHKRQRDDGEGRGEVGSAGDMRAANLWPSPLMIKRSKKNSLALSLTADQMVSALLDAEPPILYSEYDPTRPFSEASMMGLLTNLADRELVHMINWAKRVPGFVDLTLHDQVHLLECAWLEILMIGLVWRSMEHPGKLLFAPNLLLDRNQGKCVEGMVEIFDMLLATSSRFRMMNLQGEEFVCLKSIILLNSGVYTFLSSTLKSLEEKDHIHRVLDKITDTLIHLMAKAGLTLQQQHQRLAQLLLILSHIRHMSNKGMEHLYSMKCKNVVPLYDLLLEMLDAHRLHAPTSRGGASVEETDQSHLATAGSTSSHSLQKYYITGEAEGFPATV

[17] = biological target: Estrogen receptor (Homo sapiens) (UniProt P03372); assay: qHTS assay to identify small molecule agonists of the estrogen receptor alpha (ER-alpha) signaling pathway using the BG1 cell line (AID 743079); further: nearly all actives have a fitted effect of over 20% in size; further: potency means the concentration at half of the fitted maximal effect
[18] = biological target: Peroxisome proliferator-activated receptor gamma (Homo sapiens) (UniProt P37231); assay: qHTS assay to identify small molecule agonists of the peroxisome proliferator-activated receptor gamma (PPARg) signaling pathway (AID 743094; active means well fitted activation curve with a large enough effect in the signal ratio in the repeat runs, not every such curve was filed as active; inconclusive means weak or mixed curves, or effect the other way; inactive means no such curve, though single readings can be large or run the other way; the % refers to the signal ratio)
Sequence of Peroxisome proliferator-activated receptor gamma (Homo sapiens) (P37231 whole entry, looked up): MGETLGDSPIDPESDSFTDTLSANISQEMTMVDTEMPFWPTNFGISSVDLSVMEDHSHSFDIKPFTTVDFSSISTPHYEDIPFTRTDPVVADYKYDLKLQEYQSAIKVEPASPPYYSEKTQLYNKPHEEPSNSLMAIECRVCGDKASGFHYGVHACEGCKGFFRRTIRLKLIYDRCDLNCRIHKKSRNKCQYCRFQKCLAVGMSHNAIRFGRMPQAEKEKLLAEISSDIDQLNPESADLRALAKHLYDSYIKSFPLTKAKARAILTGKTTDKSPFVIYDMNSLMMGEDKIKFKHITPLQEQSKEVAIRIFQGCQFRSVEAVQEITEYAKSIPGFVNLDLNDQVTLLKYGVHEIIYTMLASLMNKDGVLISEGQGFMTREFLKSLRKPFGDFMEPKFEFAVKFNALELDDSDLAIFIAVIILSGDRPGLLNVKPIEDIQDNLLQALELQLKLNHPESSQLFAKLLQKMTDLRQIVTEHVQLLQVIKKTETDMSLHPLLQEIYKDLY
How it was run: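 Beta-lactamase FRET fluorescence was the read-out after a 1 h room-temperature substrate step, following 17 h compound treatment at 37C of HEK293H cells expressing a UAS-driven bla reporter responsive to PPARg.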

[19] = qHTS assay to test for compound auto fluorescence at 590 nm (red) in HEK293 cell free culture (AID 720683)
How it was run: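 Cell-free wells of DMEM with 10% FBS received compound, and intrinsic fluorescence was read at excitation/emission 540/590 nm. Values expressed as equivalence to Rose Bengal sodium.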

[20] = qHTS assay to identify small molecule antagonists of the estrogen receptor alpha (ER-alpha) signaling pathway using the BG1 cell line (AID 743080; calls by dose curve;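 further: BG1 cells stimulated with 17beta-estradiol alongside compound; nearly all actives have a fitted effect of over 25% in size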; further: potency means the concentration at half of the fitted maximal effect)
How it was run: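 Endogenous full-length ER-alpha in BG1-Luc-4E2 cells drives a stably integrated 4×ERE luciferase gene; compounds were tested against 17beta-estradiol over 21.5 h, with luminescence and multiplexed viability fluorescence recorded.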

Measured: Potency

Cc1cccc(C(C)c2cnc[nH]2)c1C (stereo not drawn)
active: [7] 11.9 µM
inactive: [1] | [2] | [3] | [4] | [5] | [6] | [8] | [9]

C=CC[C@]1(O)CC[C@H]2[C@@H]3CCC4=CCCC[C@@H]4[C@H]3CC[C@@]21C
active: [12] 7.56 µM | [16] 0.952 µM [inconclusive] | [17] 0.376 µM
not listed: [3] | [9] | [19] | [20]
inactive: all other assays above

C[C@H]1CC[C@]2(NC1)O[C@H]1C[C@H]3[C@@H]4CC[C@H]5C[C@@H](O[C@@H]6O[C@H](CO)[C@H](O[C@@H]7O[C@H](CO)[C@@H](O)[C@H](O[C@@H]8OC[C@@H](O)[C@H](O)[C@H]8O)[C@H]7O[C@@H]7O[C@H](CO)[C@@H](O)[C@H](O)[C@H]7O)[C@H](O)[C@H]6O)CC[C@]5(C)[C@H]4CC[C@]3(C)[C@H]1[C@@H]2C
active: [1] 2.11 µM | [13] 1.88 µM | [15] 2.37 µM | [6] 4.77 µM | [16] 9.52 µM [inconclusive]
not listed: [10] | [12] | [14] | [17] | [18] | [20]
inactive: all other assays above

C=CCN(C1=NCCN1)c1c(Cl)cccc1Cl
active: [17] 11.9 µM
not listed: [11] | [19]
inactive: all other assays above

CNC1(c2ccccc2Cl)CCCCC1=O (stereo not drawn)
not listed: [8] | [9] | [14] | [19]
inactive: all other assays above

COC1=CC=C2[C@H]3Cc4ccc(OC)c5c4[C@@]2(CCN3C)[C@H]1O5
not listed: [5]
inactive: all other assays above

C[N+]1(C)[C@@H]2CC[C@H]1CC(OC(=O)c1c[nH]c3ccccc13)C2 (stereo partly drawn)
not listed: [2] | [4] | [5] | [10] | [12] | [14]
inactive: all other assays above

O[C@H]1[C@H]2[C@H](O)CCCN2C[C@H]1O
not listed: [3] | [5] | [10] | [14]
inactive: all other assays above

O=C1CCCCC1CN1CCCCC1 (stereo not drawn)
active: [13] 23.7 µM
not listed: [4] | [6] | [7] | [11] | [14] | [15]
inactive: all other assays above

O=C(CCl)c1ccc(Oc2ccc(C(=O)CCl)cc2)cc1
active: [13] 26.6 µM
not listed: [1] | [10] | [12] | [14] | [15] | [17] | [18]
inactive: all other assays above

C[C@@H](Cc1ccccc1)N(C)C
not listed: [6] | [12] | [16] | [17] | [20]
inactive: all other assays above

Cc1nnc2n1-c1ccc(Cl)cc1C(c1ccccc1)=NC2
active: [12] 6.01 µM | [20] 11.9 µM
not listed: [7] | [9] | [15] | [17] | [18]
inactive: all other assays above

C[C@]12CC[C@H]3[C@@H](CCC4=C(Cl)C(=O)CC[C@@]43C)[C@@H]1CC[C@@H]2O
active: [13] 16.8 µM | [14] 9.44 µM | [15] 23.7 µM | [16] 2.68 µM [inconclusive] | [17] 1.5 µM
inactive: [10] | [1] | [2] | [4] | [5] | [6] | [18] | [8]

CC(C)C[C@H](CN)CC(=O)O
active: [17] 13.3 µM
not listed: [6] | [10] | [11]
inactive: all other assays above

O=C1CN(O)C(c2ccccc2)=c2cc(Cl)ccc2=N1
not listed: [1] | [4] | [11] | [14] | [16] | [17] | [20]
inactive: all other assays above

CC[C@H]1[C@@H]2C[C@H]3[C@@H]4N(C)c5ccccc5[C@]45C[C@@H](C2[C@H]5O)N3[C@@H]1O (stereo partly drawn)
not listed: [5] | [8] | [9] | [13]
inactive: all other assays above

CCC1(C)CC(=O)NC(=O)C1
not listed: [4] | [11] | [20]
inactive: all other assays above

CC(=O)OC1CN2CCC1CC2 (stereo not drawn)
not listed: [4] | [5] | [6] | [11]
inactive: all other assays above

CC(Cc1ccccc1)NC=O (stereo not drawn)
not listed: [6] | [7] | [12] | [16] | [17] | [20]
inactive: all other assays above

CCNC(C)Cc1cccc(C(F)(F)F)c1 (stereo not drawn)
not listed: [1] | [2] | [4] | [7] | [10] | [14] | [15]
inactive: all other assays above

CCCC(=O)OC(C(Cl)(Cl)Cl)P(=O)(OC)OC (stereo not drawn)
active: [17] 26.6 µM
not listed: [3] | [6] | [7] | [10] | [12] | [20]
inactive: all other assays above

c1cc2c(c(NC3=NCCN3)c1)CCCC2
inactive: [10] | [1] | [11] | [2] | [19] | [5] | [12] | [6] | [8] | [9]

C/C=C(\CC)C(=O)NC(N)=O
active: [17] 29.8 µM
not listed: [1] | [7] | [8] | [9]
inactive: all other assays above

C=CCC1(C(C)CCC)C(=O)N=C(S)NC1=O (stereo not drawn)
not listed: [1] | [2] | [8] | [9] | [19]
inactive: all other assays above

c1ccc(C2(N3CCCC3)CCCCC2)cc1
inactive: [2] | [3] | [4] | [19] | [16] | [17] | [20]
active: [13] 5.31 µM | [14] 8.41 µM | [15] 7.5 µM | [7] 26.6 µM | [8] 1.58 µM | [9] 5.01 µM

CN[C@@]1(c2ccccc2Cl)CCCCC1=O
not listed: [7] | [8] | [9]
inactive: all other assays above

C1CN(P2(N3CC3)=NP(N3CC3)(N3CC3)=NP(N3CC3)(N3CC3)=N2)CCO1 (stereo not drawn)
active: [13] 3.76 µM | [14] 0.168 µM | [15] 8.41 µM
not listed: [8] | [9] | [10] | [11] | [12]
inactive: all other assays above

O=C1CN=C(c2ccccc2)c2cc(Cl)ccc2N1
active: [12] 23.9 µM
not listed: [2] | [5] | [6] | [8] | [9] | [13] | [14] | [15]
inactive: all other assays above

C[C@@H]1[C@H]2Cc3ccc(O)cc3[C@]1(C)CCN2C
inactive: [1] | [11] | [2] | [3] | [19] | [5] | [7]
active: [13] 89.3 µM

CCC1C(C)=NN=C(c2ccc(OC)c(OC)c2)c2cc(OC)c(OC)cc21 (stereo not drawn)
not listed: [2] | [6] | [9] | [12] | [14]
inactive: all other assays above
